IL1B secr inh = blocks inflammasome-driven IL-1 beta release. THP-1 LPS/ATP IL-1B secretion, AlphaLISA, 16 h; active compounds read low. activity change, % at 57.5 µM. 360,000 compounds, 4.7% hits; in the data active means activity change below about -50%; inconclusive means mostly about -30% to -49%
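THP-1 cells pretreated 1 hr with compounds (up to 57.5 uM final), then stimulated with LPS (250 ng/mL final) plus ATP (1.25 mM final); secreted IL-1B measured by AlphaLISA after 16 hr, decreased signal indicating inhibition.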
DT40 TDP1 CPT = growth inhibition of DT40 Tdp1-/-;hTDP1 cells with camptothecin (screen for TDP1 inhibitors) | chicken DT40 Tdp1-/-;hTDP1 cells + 20 nM CPT, ATP luminescence, 48 h | Potency, µM (titrated, usually from 46.2 µM), actives largely listed as inhibitors | 420,000 compounds, 12% hits; further: nearly all actives have a fitted effect of over 55% in size
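Chicken DT40 Tdp1-/- cells stably complemented with human TDP1 were seeded at 400 cells/well in medium containing 20 nM camptothecin, exposed to pin-transferred compounds, and grown at 37 °C for at least 48 hr. Viability was read as ATP luminescence.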
HT1080NT lethal = kills 2HG-producing HT-1080-NT fibrosarcoma cells. HT-1080-NT fibrosarcoma viability, CellTiter-Glo ATP luminescence, 48 h. Potency, µM (titrated, usually from 46.1 µM), actives largely listed as cytotoxic. 360,000 compounds, 1.6% hits;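 further: NT is the 2HG producing partner of a matched IDH1 knockdown line; nearly all actives have a fitted effect of over 55% in size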
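750 cells/well, RPMI + 5% FBS; 2 h settle, compound pin-transfer, 48 h at 37 degrees C. CellTiter-Glo 10 min RT, luminescence. Normalized to DMSO and media-only wells.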
HT1080 IDH1KD tx = toxicity to HT-1080 IDH1 knockdown cells (counter line); HT-1080 IDH1 knockdown viability, ATP luminescence, 48 h; Potency, µM (titrated, usually from 46.1 µM), actives largely listed as cytotoxic; 360,000 compounds, 2% hits; AID 686971
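Luminescent ATP read-out (CellTiter-Glo, 10 min at room temperature) after 48 h compound exposure at 37 °C gave viability of IDH1-knockdown HT-1080 cells. Activity was normalised to DMSO and cell-free wells, then fitted as concentration-response curves.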
DT40 TDP1 no CPT = qHTS for Inhibitors of human tyrosyl-DNA phosphodiesterase 1 (TDP1): qHTS in cells in absence of CPT | DT40 Tdp1-/- hTDP1 cells, no CPT, ATP luminescence, 48 h | Potency, µM (highest dose often 46.2 µM), most hits filed as inhibitors | 420,000 compounds, 15% hits | AID 686978, 2013; further: nearly all actives have a fitted effect of over 55% in size
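A cellular qHTS used chicken DT40 cells lacking endogenous Tdp1 but carrying stably transfected human TDP1. Compounds were applied without camptothecin, and cell growth kinetics were judged by ATP-dependent luminescence after ≥48 hr.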
Numbers stand for hits; [ ] = dose if it differs, or a comment. The list is not random: actives were taken first. Their share in the collection is about 19%. Unless noted, the call rests on the fitted dose curve; in most records, active means well fitted curve in the direction sought with a large enough effect; inconclusive means small, poorly fitted or top-dose-only effect, or another doubt; inactive means no such curve, though single readings can be large; an effect the other way counts as inactive or inconclusive.

CC(C(=O)NCCc1ccc(Cl)cc1)n1c(=O)c2cccn2c2cccnc21 (stereo unspecified) was read as IL1B secr inh inactive, DT40 TDP1 CPT inconclusive, HT1080NT lethal inactive, HT1080 IDH1KD tx inactive and DT40 TDP1 no CPT 18µM.
Screening CCOC(=O)c1c(C)[nH]c(C(=O)N/N=C/c2ccc(OC)c(OC)c2)c1C returned IL1B secr inh inactive, DT40 TDP1 CPT 1.16µM, HT1080NT lethal inactive, HT1080 IDH1KD tx inconclusive and DT40 TDP1 no CPT 0.92µM.
Screening O=c1oc2cc(Oc3ccc(C(F)(F)F)cc3[N+](=O)[O-])ccc2c2c1CCC2 returned IL1B secr inh inactive, DT40 TDP1 CPT inactive, HT1080NT lethal inactive, HT1080 IDH1KD tx inactive and DT40 TDP1 no CPT inactive.
`O=C(CN1CCN(S(=O)(=O)c2ccc(F)c(Cl)c2)CC1)N1CCc2ccccc2C1` gave IL1B secr inh inactive, DT40 TDP1 CPT inconclusive, HT1080NT lethal inactive, HT1080 IDH1KD tx inactive and DT40 TDP1 no CPT 16µM.
CCCCN(C)CCCNC(=O)C1CCN(S(=O)(=O)CCC)CC1 was read as DT40 TDP1 CPT inactive and DT40 TDP1 no CPT inactive.
Fc1ccc2c(c1)Sc1ccc(Cl)cc1CC2N1CCN(CCC2OCCO2)CC1 (stereo unspecified) was read as IL1B secr inh -75.1, DT40 TDP1 CPT inconclusive, HT1080NT lethal inconclusive, HT1080 IDH1KD tx inconclusive and DT40 TDP1 no CPT 18.4µM.
Screening O=c1cc(CN2CCN(c3ccccc3)CC2)c2ccccc2o1 returned IL1B secr inh inactive, DT40 TDP1 CPT inactive, HT1080NT lethal inactive, HT1080 IDH1KD tx inactive and DT40 TDP1 no CPT inactive.
Cc1ccc(S(=O)(=O)c2nnn3c2nc(NC2CCN(Cc4ccccc4)CC2)c2ccccc23)cc1C was read as IL1B secr inh inactive, DT40 TDP1 CPT 12µM, HT1080NT lethal inactive, HT1080 IDH1KD tx inactive and DT40 TDP1 no CPT 5.8µM.
Cc1ccc2nc(/C(C#N)=C/c3ccccc3C(=O)O)[nH]c2c1 was read as IL1B secr inh inactive, DT40 TDP1 CPT inactive, HT1080NT lethal inactive, HT1080 IDH1KD tx inactive and DT40 TDP1 no CPT inactive.
For O=C(Nc1ccc2c(c1)CCC2)c1ccccc1 the results were IL1B secr inh inactive, DT40 TDP1 CPT inconclusive, HT1080NT lethal inactive, HT1080 IDH1KD tx inactive and DT40 TDP1 no CPT 16.4µM.
For CCOc1ccc(NC(=O)NCC2CCN(c3ccc(OC)cc3)C2)cc1 (stereo unspecified) the results were IL1B secr inh inactive, DT40 TDP1 CPT inactive, HT1080NT lethal inactive, HT1080 IDH1KD tx inactive and DT40 TDP1 no CPT inactive.
Screening CCSc1nc2ccccc2[nH]1 returned IL1B secr inh inactive, DT40 TDP1 CPT inactive, HT1080NT lethal inactive, HT1080 IDH1KD tx inactive and DT40 TDP1 no CPT inactive.
Screening CCCN1Cc2cccc(C(=O)Nc3ccccc3C(=O)OC)c2C1=O returned DT40 TDP1 CPT 23µM and DT40 TDP1 no CPT 16µM.
COc1ccccc1OCc1nc(C#N)c(N2CC(C)CC(C)C2)o1 (stereo unspecified) was read as IL1B secr inh inactive, DT40 TDP1 CPT 29.1µM, HT1080NT lethal inactive, HT1080 IDH1KD tx inactive and DT40 TDP1 no CPT inconclusive.
`CCN(C(=O)CSc1ncc2c(n1)-c1cc(Cl)ccc1N(Cc1ccccc1)S2(=O)=O)c1cccc(C)c1` gave DT40 TDP1 CPT inconclusive and DT40 TDP1 no CPT 16µM.
Screening Cc1cc(Nc2ccccc2Cl)nc(-c2ccccc2O)n1 returned IL1B secr inh -70, DT40 TDP1 CPT inconclusive, HT1080NT lethal inactive, HT1080 IDH1KD tx inconclusive and DT40 TDP1 no CPT inconclusive.
Screening CC(C)[C@H](NC(=O)Nc1cccc(C(F)(F)F)c1)C(=O)O returned IL1B secr inh inactive, DT40 TDP1 CPT inactive, HT1080NT lethal inactive, HT1080 IDH1KD tx inactive and DT40 TDP1 no CPT inactive.
Cn1c(NCc2ccc(Cl)cc2)nc2ccccc21 was read as IL1B secr inh inconclusive, DT40 TDP1 CPT inconclusive, HT1080NT lethal inconclusive, HT1080 IDH1KD tx inconclusive and DT40 TDP1 no CPT 15µM.
`C#CCN(C[C@H]1[C@H](OC(=O)NCc2ccccc2)[C@H](OC(=O)NCc2ccccc2)C[C@@H](C(=O)OC)[C@H]1C(=O)OC)S(=O)(=O)c1ccc(C)cc1` gave IL1B secr inh inconclusive, DT40 TDP1 CPT inactive, HT1080NT lethal inactive, HT1080 IDH1KD tx inactive and DT40 TDP1 no CPT inactive.
Screening Brc1ccc(-n2cnc(-c3ccccc3)c2)cc1 returned IL1B secr inh inactive, DT40 TDP1 CPT inconclusive, HT1080NT lethal inactive, HT1080 IDH1KD tx inactive and DT40 TDP1 no CPT inconclusive.
`Nc1nc(N)c2snnc2n1` gave DT40 TDP1 CPT inactive and DT40 TDP1 no CPT inconclusive.
Cc1ccc(NC(=O)/C=C/c2ccco2)nc1 was read as IL1B secr inh inactive, DT40 TDP1 CPT 0.013µM, HT1080NT lethal 0.046µM, HT1080 IDH1KD tx 0.0058µM and DT40 TDP1 no CPT 0.0058µM.
Screening O=C(O)c1ccc(S(=O)(=O)/N=C2\C=C(Nc3ccccc3F)C(=O)c3ccccc32)cc1 returned IL1B secr inh -97, DT40 TDP1 CPT inactive, HT1080NT lethal inconclusive, HT1080 IDH1KD tx 8.2µM and DT40 TDP1 no CPT inactive.
Cc1ccc(C(=O)/C=C/c2ccccc2)o1 was read as IL1B secr inh inconclusive, DT40 TDP1 CPT inconclusive, HT1080NT lethal inactive, HT1080 IDH1KD tx inactive and DT40 TDP1 no CPT 15µM.
Screening CCOc1ccccc1N1CCN(C(=O)NCc2ccc(C)cc2)CC1 returned IL1B secr inh inactive, DT40 TDP1 CPT inactive, HT1080NT lethal inactive, HT1080 IDH1KD tx inactive and DT40 TDP1 no CPT inconclusive.
Cn1cc(C2=C(c3cn(CCCSC(=N)N)c4ccccc34)C(=O)NC2=O)c2ccccc21 was read as DT40 TDP1 CPT 0.63µM and DT40 TDP1 no CPT 0.71µM.
O=C(Nc1ccc(S(=O)(=O)N2CCCCC2c2cccnc2)cc1)c1ccccc1F (stereo unspecified) was read as IL1B secr inh inactive, DT40 TDP1 CPT inconclusive, HT1080NT lethal inactive, HT1080 IDH1KD tx inactive and DT40 TDP1 no CPT inconclusive.
COc1ccc(CNC(=O)C2CC(=O)N(C3CCCC3)C2)cc1 (stereo unspecified) was read as IL1B secr inh inactive, DT40 TDP1 CPT inactive, HT1080NT lethal inactive, HT1080 IDH1KD tx inactive and DT40 TDP1 no CPT inactive.
CCCNCC1COc2ccccc2O1 (stereo unspecified) was read as IL1B secr inh inactive, DT40 TDP1 CPT inactive, HT1080NT lethal inactive, HT1080 IDH1KD tx inactive and DT40 TDP1 no CPT inactive.
CC(NCCC1(Cc2ccccc2Cl)CCOC(C)(C)C1)c1cccs1 (stereo unspecified) was read as IL1B secr inh -54, DT40 TDP1 CPT 23µM, HT1080NT lethal inactive, HT1080 IDH1KD tx inconclusive and DT40 TDP1 no CPT 21µM.
`CN(c1ccccc1)S(=O)(=O)c1cccc(NC(=O)c2ccncc2)c1` gave IL1B secr inh inactive, DT40 TDP1 CPT 6.51µM and DT40 TDP1 no CPT 8.2µM.
`COc1ccc(CNC(=O)c2cc(-c3ccc(C)c(C)c3)n[nH]2)cc1` gave DT40 TDP1 CPT inconclusive and DT40 TDP1 no CPT 16.4µM.
`COc1cc(C(=O)OCC(=O)NC2CCCCCC2)ccc1OCC(C)C` gave IL1B secr inh inactive, DT40 TDP1 CPT inconclusive, HT1080NT lethal inactive, HT1080 IDH1KD tx inactive and DT40 TDP1 no CPT 3.3µM.

Compound activity deposited in PubChem by National Center for Advancing Translational Sciences (NCATS).
